{
  "source": "PubChem BioAssay AID504770",
  "about": "(ICCB-Longwood Screening Facility, Harvard Medical School, 2011)",
  "note": "Screen size: about 130,000 compounds; about 350 (0.27%) were called active. No stated cut-off is given here; in the data, active means z-score below about -2 (passing the limit was not always enough); inactive means the rest. This excerpt belongs to a sample that is enriched for actives.",
  "data": [
    {"assay": "PubChem AID 504770", "settings": "E. coli YBA685 rctB-dependent plasmid, OD600 growth, 3 h; stronger effect = lower value", "values": [
      {"smiles": "C(=C\\c1ccccc1)/CNCCCN1CCOCC1", "z-score": "-0.45 (inactive)"},
      {"smiles": "CC1CC(C)CN(C(=O)COC(=O)c2cccnc2Nc2ccccc2F)C1", "note": "(centres undefined)", "z-score": "0.1 (inactive)"},
      {"smiles": "O=C(Cn1c(=O)oc2cc(S(=O)(=O)NCc3ccccc3)ccc21)NC1CCCC1", "z-score": "2.3 (inactive)"},
      {"smiles": "CC(C)(C)c1ccc(CNCc2ccco2)cc1", "z-score": "0.35 (inactive)"},
      {"smiles": "COC(=O)C(C)N(C#N)c1nc(N(C)C)nc(N(C)C)n1", "note": "(centres undefined)", "z-score": "-0.3 (inactive)"},
      {"smiles": "CCc1ccc(C(=O)COC(=O)c2cccc(-n3cccc3)c2)s1", "z-score": "1.2 (inactive)"},
      {"smiles": "CC(C)CNC(=O)c1cc(-c2ccc(Br)cc2)on1", "z-score": "-0.2 (inactive)"},
      {"smiles": "Cc1ccc(-c2nnc(NCc3ccco3)c3ccccc23)cc1C", "z-score": "-0.6 (inactive)"},
      {"smiles": "CCOC(=O)c1sc(-c2ccccc2)nc1CSc1nccn1C", "z-score": "1.15 (inactive)"},
      {"smiles": "Cc1cccc(C(=O)Nc2nnc(/N=C/c3ccc(Br)s3)s2)c1", "z-score": "-0.85 (inactive)"},
      {"smiles": "COc1ccc(C2CC(=O)C3=C(C2)NC(=O)CC3c2ccc3c(c2)OCO3)cc1", "note": "(centres undefined)", "z-score": "0.05 (inactive)"},
      {"smiles": "O=C(O)C(Cc1ccccc1)Nc1ncnc2sc3c(c12)CCC3", "note": "(centres undefined)", "z-score": "0.65 (inactive)"},
      {"smiles": "COC(=O)c1ccc(CNC(=O)C(C)Sc2ccccc2)cc1", "note": "(centres undefined)", "z-score": "-0.15 (inactive)"},
      {"smiles": "CN1CCCc2cc(-c3ccnc4ccccc34)ccc21", "z-score": "0.35 (inactive)"},
      {"smiles": "Nc1nc(/C(=C/CC(=O)O)C(=O)N[C@@H]2C(=O)N3C(C(=O)O)=CCS[C@H]23)cs1", "z-score": "-1.1 (inactive)"},
      {"smiles": "COC(F)(C(=O)N1CCOCC1)C(F)(F)F", "note": "(centres undefined)", "z-score": "-0.4 (inactive)"},
      {"smiles": "O=S1(=O)CC(S(=O)(=O)c2ccccc2)C(S(=O)(=O)c2ccccc2)C1", "note": "(centres undefined)", "z-score": "1.15 (inactive)"},
      {"smiles": "CC(=O)Nc1ccc(N2C(=O)C=CC2=O)cc1", "z-score": "-2.5 (active)"},
      {"smiles": "COC(=O)c1sc(=S)n(-c2ccc(C)cc2)c1N", "z-score": "0.95 (inactive)"},
      {"smiles": "Cn1nc(SCC(=O)N2c3ccccc3CCc3ccccc32)sc1=S", "z-score": "-0.4 (inactive)"},
      {"smiles": "CCNCC(=O)Nc1ccc(NC(C)=O)cc1", "z-score": "0.15 (inactive)"},
      {"smiles": "CNS(=O)(=O)c1ccc2[nH]c(=O)cc(C)c2c1", "z-score": "0.45 (inactive)"},
      {"smiles": "Cc1ccc2c(c1)c1c(n2CC(O)CN2CCCCC2)C(=O)CCC1", "note": "(centres undefined)", "z-score": "-0.35 (inactive)"},
      {"smiles": "CCCOc1ccc(NC(=O)CC2SC(N)=NC2=O)cc1", "note": "(centres undefined)", "z-score": "-1.1 (inactive)"},
      {"smiles": "Cc1ccccc1NC(=O)CSC(=O)c1ccccc1", "z-score": "0.6 (inactive)"},
      {"smiles": "CC1CC(C)CN(c2ncnc3scc(-c4ccccc4)c23)C1", "note": "(centres undefined)", "z-score": "-0.7 (inactive)"},
      {"smiles": "Cc1cccc(-n2nc(C)c3c(C)cc(=O)oc32)c1", "z-score": "-3.15 (active)"},
      {"smiles": "Cc1ccccc1NC(=O)NC(=O)CC#N", "z-score": "0.45 (inactive)"},
      {"smiles": "Cc1cc(C(=O)COC(=O)C2CC2C)c(C)n1-c1cccc(S(=O)(=O)N2CCOCC2)c1", "note": "(centres undefined)", "z-score": "-0.5 (inactive)"}
    ]}
  ]
}
